Bioassay records deposited in PubChem BioAssay by The Scripps Research Institute Molecular Screening Center.
An excerpt weighted towards active compounds, which were near 3.4% of everything screened.
PLC-gamma1 inh – blocks human PLC-gamma1 enzyme activity | inhibition, % at 12.2 µM | purified PLC-gamma1, fluorogenic substrate, fluorescence | hit rate 0.84% among 370,000 | AID 720700 | P19174; in the data active means inhibition above about 9.5%
proKLK7 act – activators of human kallikrein-7 zymogen; P49862; purified proKLK7, EDANS-DABCYL substrate fluorescence; 100% is mature enzyme control, 0% vehicle; activation, % at 7 µM; hit rate 0.9% among 370,000; AID 652039;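 active means activation above the mean of all tested compounds plus 3 SD, computed per campaign excluding outliers beyond control limits, cut at about 13% in these data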
HGIII-sPLA2 inh – Blocks human group III sPLA2 activity. Q9NZ20. QFRET BODIPY PC-A2 liposome hydrolysis, fluorescence. inhibition, % at 12.2 µM. hit rate 0.56% among 370,000. AID 743126;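 active means inhibition above mean plus 3 SD of compounds lying within the high and low control bounds, cut at about 19% in these data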
ADAM17 inh – ADAM17 inhibition, QFRET primary screen. recombinant ADAM17, EDANS/DABCYL FRET peptide cleavage. inhibition, % at 6.95 µM. hit rate 0.83% among 370,000. AID 720648;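 active means inhibition above the mean of compounds lying between control limits plus 3 SD, set per campaign, cut at about 8.5% in these data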
PLCb3 inh – blocks human PLC-beta3 enzyme activity | Q01970 | Purified PLC-beta3, fluorogenic substrate, fluorescence | inhibition, % at 12.2 µM | hit rate 0.18% among 370,000 | AID 720704
ADAM10 inh – inhibitors of human ADAM10; hit rate 0.62% among 370,000; recombinant ADAM10, EDANS/DABCYL FRET peptide cleavage, 3 h; O14672; AID 720582; inhibition, % at 7 µM;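 active means inhibition above a per-campaign cutoff equal to the mean of compounds falling between control-based bounds plus 3 SD, cut at about 20% in these data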
Target sequence (O14672 214-748 limits assumed): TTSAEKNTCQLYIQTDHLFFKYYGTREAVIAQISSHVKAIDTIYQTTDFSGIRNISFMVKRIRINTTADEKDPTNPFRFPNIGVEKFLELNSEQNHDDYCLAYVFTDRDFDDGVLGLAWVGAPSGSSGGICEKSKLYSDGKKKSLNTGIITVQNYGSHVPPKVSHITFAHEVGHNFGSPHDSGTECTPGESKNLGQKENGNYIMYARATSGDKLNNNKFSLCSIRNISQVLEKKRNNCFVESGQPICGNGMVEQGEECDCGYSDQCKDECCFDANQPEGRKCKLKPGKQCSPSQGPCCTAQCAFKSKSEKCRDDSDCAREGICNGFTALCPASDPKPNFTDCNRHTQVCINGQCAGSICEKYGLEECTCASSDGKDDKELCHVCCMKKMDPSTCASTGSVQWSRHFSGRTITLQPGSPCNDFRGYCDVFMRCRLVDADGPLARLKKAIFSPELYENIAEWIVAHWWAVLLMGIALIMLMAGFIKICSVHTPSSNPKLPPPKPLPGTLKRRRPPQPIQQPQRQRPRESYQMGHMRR
PLCg1 ctr – counter-screen for PLC-beta3 inhibitors: inhibitors of human PLC-gamma1; hit rate 3.1% among 3,300; inhibition, % at 12.3 µM; purified PLC-gamma1, fluorogenic substrate, fluorescence; shares compounds with PLC-gamma1 inh; in the data active means inhibition above about 9.5%
PLCbeta3 conf – human PLC-beta3 inhibition, confirmation. purified PLC-beta3, fluorogenic substrate fluorescence. inhibition, % at 12.3 µM. shares compounds with PLC-gamma1 inh. hit rate 1% among 3,300
Hits are given with their value; . = inactive; / = no result given. Unless noted, no stated cut-off is given here; in the data, active means inhibition above about 11%; inactive means the rest.

SMILES	PLC-gamma1 inh	proKLK7 act	HGIII-sPLA2 inh	ADAM17 inh	PLCb3 inh	ADAM10 inh	PLCg1 ctr	PLCbeta3 conf
COc1ccc(NC(=O)c2cc(-c3cc(F)ccc3OCC3CCCO3)n[nH]2)cc1OC (configuration not stated)	12.1	.	.	.	.	.	.	.
Nc1ncc(-c2ccccc2)n1CC1CCCO1 (configuration not stated)	.	.	.	.	.	.	/	/
Cc1cccc(NC(=O)Cn2c(O)c(N=NC(=O)c3ccccc3O)c3ccccc32)c1	11	.	.	.	.	.	.	.
COc1ccc(C(=O)Nc2cccc([N+](=O)[O-])c2)cc1Br	.	.	.	.	11.1	.	.	.
COc1cccc(Oc2cn[nH]c2-c2ccc(OC)cc2O)c1	.	.	.	.	.	.	/	/
O=[N+]([O-])c1cccc(OCCCN2CCC(C(O)(c3ccccc3)c3ccccc3)CC2)c1	.	.	.	.	.	.	/	/
CCCCCCCCN1CN2Cc3cc(F)ccc3C2CS1(=O)=O (configuration not stated)	.	.	.	.	.	.	/	/
CN(CCNC(=O)C1CCN(S(=O)(=O)c2cnc[nH]2)CC1)Cc1ccccc1	12.4	.	.	.	.	.	.	.
O=C(CCN1CCN(c2ccccc2F)CC1)Nc1ccccc1F	11	.	.	.	.	.	.	.
COC(=O)[C@]12C[C@H](CC(=O)N3CCCCC3)C(=O)N(Cc3cccc4ccccc34)C1=C[C@H](C(C)(C)C)O[C@@H]2C	.	.	.	.	.	.	/	/
COc1ccc(CN=C2NC(=O)CC(C(=O)Nc3cc(C)cc(C)c3)S2)cc1 (configuration not stated)	.	.	.	.	16.7	.	.	.
CN(C)C(=O)CSc1nc2ccccc2c(=O)[nH]1	.	.	.	.	.	.	/	/
CCc1cccc(NC(=S)Nc2ccc(CN3CCOCC3)cc2)c1	9.8	.	.	.	.	.	.	.
COc1ccc(N2CC(C(=O)Nc3cccc(C)n3)CC2=O)cc1 (configuration not stated)	10.4	.	.	.	.	.	.	.
Cc1ccc(Cn2nnc3c(=O)[nH]c(C4CCN(C(=O)Cc5cccs5)CC4)nc32)cc1	.	.	.	.	.	.	/	/
COC(=O)[C@]12C[C@H](CC(=O)NCCC(C)C)C(=O)N(Cc3ccc(Cl)cc3Cl)C1=C[C@H](COCc1ccccc1)O[C@@H]2C	.	.	.	.	.	.	/	/
O=C(NCc1ccccc1)c1onc(CSc2ccc(Cl)cc2)c1C(=O)NCc1ccccc1	.	.	.	.	.	.	/	/
CCOC(=O)c1csc(NNC=O)n1	.	.	.	.	11	.	.	.
CC(C)(C)OC(=O)NCCCC[C@H](NC(=O)c1[nH]cnc1C(=O)N[C@@H](Cc1ccccc1)C(=O)OCc1ccccc1)C(=O)OC(C)(C)C	10.0	.	.	.	.	.	.	.
CCOc1ccc(/C=C/C(=O)Nc2ccc(OC)cc2[N+](=O)[O-])cc1	.	.	.	.	11	.	.	.
CS(=O)(=O)c1ccc(NC(=O)C2CCCN(C(=O)c3ccc(Cl)cc3)C2)cc1 (configuration not stated)	.	.	.	.	.	.	/	/
O=C(NC1CCCCC1)c1cc(-n2cnnc2)ccc1Cl	9.8	.	.	.	.	.	.	.
CN1CCc2ccccc2C1C1CCNCC1 (configuration not stated)	.	.	.	.	.	.	/	/
C=CCN(Cc1ccccc1)C(C#CC(=C)C)Cc1ccccc1 (configuration not stated)	.	.	.	.	.	.	/	/
Cn1c(CC(=O)NCCO)c(Sc2ccccc2)c2ccccc21	.	.	.	.	.	.	/	/
SMILES	PLC-gamma1 inh	proKLK7 act	HGIII-sPLA2 inh	ADAM17 inh	PLCb3 inh	ADAM10 inh	PLCg1 ctr	PLCbeta3 conf
CC(=O)Nc1ccc(NC(=O)C2CCCN(C(=O)c3ccc(Cl)cc3)C2)cc1 (configuration not stated)	12.0	.	.	.	.	.	.	.
CN(CC(O)CN)CC(O)CN1CCCCC1 (configuration not stated)	9.6	.	.	.	.	.	.	.
Cc1cccc(-c2noc(C(C)NC(=O)c3ccco3)n2)c1 (configuration not stated)	13.1	.	.	.	.	.	.	.
CCOc1ccc(N2CC(C(=O)Nc3nnc(Cc4ccc(OC)cc4)s3)CC2=O)cc1 (configuration not stated)	16.2	.	.	.	.	.	.	.
CCN(CC)C(=O)CSc1nc2ccccc2c(=O)n1-c1cccc(OC)c1	10	.	.	.	.	.	.	.
CCN(CC)C(=O)c1[nH]cnc1C(=O)N[C@H](C)c1ccccc1	.	.	.	.	13.8	.	.	.
CCC(Sc1nc(C)cc(=O)[nH]1)C(=O)Nc1nnc(C)s1 (configuration not stated)	.	.	.	.	.	.	/	/
Cc1cccc[n+]1CC(=O)Nc1ccc([N+](=O)[O-])cc1Cl	14	.	.	.	.	.	.	.
Cc1nn(-c2ccccc2)c2sc(C(=O)NC3CCCC3)cc12	.	.	.	.	.	.	/	/
Cc1ccccc1-c1nn[nH]n1	.	.	.	.	.	.	/	/
Cn1c(SC/C=C/c2ccccc2)nnc1-c1cccnc1	12	.	.	.	.	.	.	.
O=C(NCc1ccccc1)N1CCC(c2nc3ccc(Cl)cc3[nH]2)CC1	.	.	.	.	.	.	/	/
CC(Sc1nnc(CN2CCCC2)n1Cc1ccccc1)C(=O)Nc1ccccc1 (configuration not stated)	.	.	.	.	.	.	/	/
Nn1c(Cc2ccccc2F)nnc1SCn1nnc2ccccc2c1=O	11.1	.	.	.	.	.	.	.
COC(=O)[C@]12C[C@H](CC(=O)N3CCCCC3)C(=O)N(Cc3ccccc3)C1=C[C@H](C(C)C)O[C@@H]2C1CC1	.	.	.	.	13.0	.	.	.
O=C1C=C(O)CC(c2ccc(Cl)cc2)C1 (configuration not stated)	.	.	.	.	.	.	/	/
O=C1NC(=S)N/C1=C/c1cccnc1	11.3	.	.	.	.	.	.	.
CCCN(CC1CC1)c1nc(C)nc2c1nnn2Cc1ccccc1	.	.	.	.	.	.	/	/
O=C1NC(=O)C(Cc2ccccc2)(c2ccccc2)N1 (configuration not stated)	.	.	.	.	.	.	/	/
CCN(CC)S(=O)(=O)c1ccc(C(C)NCC(=O)Nc2ccccc2C(=O)NC2CC2)cc1 (configuration not stated)	10	.	.	.	.	.	.	.
